Measurements: PubChem BioAssay (Tox21)
Records with an inconclusive call do not appear. Activity calls are given as the source filed them. Calls come from the whole dose curve; as a rule, active = well fitted cell-killing curve with a large enough effect in the repeat runs; inconclusive = weak or mixed curves, or effect the other way; inactive = flat fitted curve, though single readings scatter.

Test: qHTS RealTime-Glo MT Cell Viability Assay in HEK293 cells - 0 hour (AID 1224880); note: top concentration of the series differs between compounds; nearly all actives have a fitted effect of over 45% in size
Details: RealTime-Glo luminescence; series mostly up to 76.8 µM
Outline: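 Luminescence readout at each listed time point; HEK293, 600 cells/well, RealTime-Glo MT reagent added with cells; compounds pinned (23 nL in DMSO) after 5 h at 37 C; continuous culture at 37 C.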

Compound	outcome
[N-]=[N+]=CC(=O)OC[C@H](N)C(=O)O	inactive
CCOP(=S)(OCC)Oc1ccc([N+](=O)[O-])cc1	inactive
Cl[C@H]1OCCO[C@@H]1Cl	inactive
Nc1ccc(N)cc1	inactive
CCCCCCCCCCCCCCCCCC(=O)O	inactive
O=C(O)CCCc1ccc(N(CCCl)CCCl)cc1	inactive
OC[C@@H](O)[C@H]1O[C@@H]2O[C@H](C(Cl)(Cl)Cl)O[C@@H]2[C@H]1O	inactive
CC(C)c1cccc(C(C)C)c1O	inactive
CC(C)CCCCCCOC(=O)c1ccccc1C(=O)OCCCCCCC(C)C	inactive
O=P1(NCCCl)OCCCN1CCCl (configuration not stated)	inactive
CNC(=O)O/N=C(\SC)C(=O)N(C)C	inactive
O=C(O)Cc1ccccc1	inactive
N#Cc1cccc(C#N)c1	inactive
Oc1c(Br)cc(Br)cc1Br	inactive
c1ccc2c(c1)CCCC2	inactive
O=[N+]([O-])c1ccc(Cl)cc1	inactive
C/C=C/c1ccc2c(c1)OCO2	inactive
CN(C)C(=O)C(c1ccccc1)c1ccccc1	inactive
CC12CC1(C)C(=O)N(c1cc(Cl)cc(Cl)c1)C2=O (configuration not stated)	inactive
Cc1ccccc1N	inactive
Clc1cnc(Oc2ccc(Oc3ncc(Cl)cc3Cl)cc2)c(Cl)c1	inactive
CC(=O)/C=C/c1ccccc1	inactive
CC(=O)C1CCOC1=O (configuration not stated)	inactive
Cc1ccc(N=C=O)cc1N=C=O	inactive
C=CC(=O)OCCCCCC(C)C	inactive
COC(=O)Nc1cccc(OC(=O)Nc2cccc(C)c2)c1	inactive
O=S(=O)(O)OOS(=O)(=O)O	inactive
